Screening data from PubChem BioAssay.
FBW7 act: activators of human E3 ligase FBW7 | 650,000 tested, 0.13% active | AlphaScreen FBW7–phospho-cyclin E peptide binding, activator screen | normalized activity (activation), % at 26.1 µM | AID 1259310 | Q969H0; in the data active means normalized activity above about 1.9%;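 further: purified mutant Fbw7 with reduced substrate affinity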
MITF primary: inhibitors of human MITF; inhibition, % at 2.6 µM; 650,000 tested, 0.91% active; AlphaScreen MITF homodimerization, bead proximity signal; in the data active means inhibition above about 50%;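 further: 0% = vehicle wells with protein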
GPR151 ag: human GPR151 activation | Q8TDV0 | PathHunter beta-arrestin GPR151 cells, luminescence | activation, % at 11.2 µM | 650,000 tested, 1% active | AID 1508602; in the data active means activation above about 4.9%;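 further: 0% = median of compound wells and 100% = cells with positive control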
Target sequence (Q8TDV0 whole entry, looked up): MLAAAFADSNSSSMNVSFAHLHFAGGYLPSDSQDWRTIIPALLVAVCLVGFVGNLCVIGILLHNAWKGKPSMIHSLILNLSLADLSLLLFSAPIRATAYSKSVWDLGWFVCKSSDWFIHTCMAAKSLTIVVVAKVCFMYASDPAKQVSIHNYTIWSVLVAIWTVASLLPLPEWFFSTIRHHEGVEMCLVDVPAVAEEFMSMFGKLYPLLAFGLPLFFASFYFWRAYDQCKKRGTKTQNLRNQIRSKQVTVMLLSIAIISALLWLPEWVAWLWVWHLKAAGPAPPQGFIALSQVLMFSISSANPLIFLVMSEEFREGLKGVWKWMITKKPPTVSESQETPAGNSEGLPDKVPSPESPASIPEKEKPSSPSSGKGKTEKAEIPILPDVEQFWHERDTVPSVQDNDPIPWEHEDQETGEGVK
TEAD-YAP block: TEAD-YAP interaction inhibition | HEK-TIYL cells, TEAD-Gal4/YAP UAS-luciferase luminescence | inhibition, % at 9.12 µM | 640,000 tested, 1.4% active; in the data active means inhibition above about 32%;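 further: 0% = median of test compound wells and 100% = reference inhibitor wells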
GPR151 conf act: confirmation of human GPR151 activators. GPR151 PathHunter beta-arrestin cells, luminescence, 90 min; % of EA-reagent control over plate median. 6,700 tested, under 10 active. activation, % at 11.2 µM. shares compounds with GPR151 ag;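 active means mean percent activation across replicates above the confirmation screen cutoff of 4.91%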
GPR119 counter: activates human GPR119 in a GPR151 counter-screen; GPR119 PathHunter beta-arrestin cells, luminescence, 90 min; 0 = compound-well median, 100 = enzyme-acceptor control; AID 1508611; shares compounds with GPR151 ag; activation, % at 11.2 µM; 6,700 tested, 0.3% active;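 active means mean percent activation in the counterscreen above 29.09%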;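 further: counterscreen on off-target GPR119 to flag nonselective hits from the GPR151 activator screen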
Starred values were filed as active, the others as inactive; x = no result shown. Sampled rows, rich in hits. Any-hit rate of the full collection: about 3.5%.

SMILES	FBW7 act	MITF primary	GPR151 ag	TEAD-YAP block	GPR151 conf act	GPR119 counter
COc1ccc(C)cc1NC(=O)c1n[nH]c(=O)c2ccccc12	0	8	-2	-14	x	x
O=C(c1ccccc1)N1c2ccccc2CC1S(=O)(=O)O (centres undefined)	0	10	0	-11	x	x
CC(C)NC(=O)CSc1nnc(-c2cccnc2)n1CCc1ccccc1	0	6	9.5*	4	2	13
COc1ccccc1N1CCN(C(=O)CSc2nc3ccc(Br)cc3c3nc4ccccc4n23)CC1	1	18	0	19	x	x
N#C/C(=C\c1ccccc1)c1nn(CCO)c(N)c1C#N	0	16	2	-17	x	x
CN(c1cccc(NS(=O)(=O)c2ccc3ccccc3c2)c1)S(C)(=O)=O	0	0	0	5	x	x
Cc1ccc(S(=O)(=O)n2nc(C(F)(F)F)c3cnccc32)cc1	0	-12	-1	4	x	x
CCN1CCN(C2CCN(Cc3ccccc3[N+](=O)[O-])CC2)CC1	0	9	1	-15	x	x
COc1ccc(/C=C/C(=O)c2ccc[nH]2)cc1OC	0	17	5.8*	-45	-1	-2
CCC(=O)N1CCN(c2ccc(NC(=O)c3cccs3)cc2)CC1	0	7	9.2*	-19	-1	-15
O=C1NC(=O)C(=Cc2ccc(OCc3ccc(Cl)cc3Cl)cc2)C(=O)N1	-1	12	-2	-32	x	x
CCOc1ccccc1C(=O)Nc1ccc(S(=O)(=O)NC(C)CC)cc1 (centres undefined)	0	6	13*	6	0	1
Cc1cccc(Nc2nc(-c3ccc(O)c(O)c3)cs2)c1	0	5	-1	-55	x	x
CCN1CCSc2ccc(C(=O)NCc3ccc(C)cc3)cc21	0	-7	6.4*	-6	-2	-20
CC/C(=N\NC(=O)c1cc(C)oc1C)c1cc(Cl)cc(Cl)c1O	0	13	-2	-15	x	x
CN(Cc1nnc(-c2ccccc2)o1)Cc1cc(-c2ncccn2)ccc1O	0	6	11*	-2	0	13
O=C(Oc1ccccc1)c1cc2ccccc2oc1=O	0	-2	0	-3	x	x
CCN(CC)c1ccc(/C=C2/C(=O)NC(=O)N(C3CCCCC3)C2=O)c(OC)c1	-1	-14	0	5	x	x
COC(=O)c1sc2nc(C)ccc2c1N	0	-9	-1	-11	x	x
CCN(CC)C(=O)Cn1c(=O)n(-c2ccc(C)cc2)c(=O)c2oc3ccccc3c21	0	16	5.2*	12	0	-3
Cc1ccc(NC(=O)c2cnc(N3CCN(c4ccccn4)CC3)c3ccccc23)cc1F	0	2	10*	12	-1	-14
COc1ccc(CN2CCN(Cc3ccc(OC)c(OC)c3OC)CC2)cc1OC	0	48	5.9*	16	0	6
CCC(C)NC(=O)CS(=O)Cc1nc(-c2ccccc2)oc1C (centres undefined)	0	8	-1	11	x	x
O=C(COc1ccccc1)Nc1ccccc1NC(=O)COc1ccccc1	0	-3	5.8*	14	0	5
CC1=NOC(=O)/C1=C\c1ccc(-c2ccc(Cl)c(C(=O)O)c2)o1	0	15	0	-1	x	x
SMILES	FBW7 act	MITF primary	GPR151 ag	TEAD-YAP block	GPR151 conf act	GPR119 counter
CN(NS(=O)(=O)c1ccc2ccccc2c1)c1ccccc1	0	5	7.6*	0	0	1
COc1cc2cc(C#N)c(SCC(=O)NCc3cccs3)nc2cc1OC	0	-8	-1	-2	x	x
Cc1noc(/C=C/c2cccs2)c1S(=O)(=O)N1CCCC(C(=O)N2CCCCC2)C1 (centres undefined)	0	2	5.0*	-2	0	5
O=C(Nc1ccc(Cl)cc1)c1cc(S(=O)(=O)NCCC2=CCCCC2)ccc1F	0	9	1	27	x	x
Cn1c(N)c(S(=O)(=O)N2CCN(c3ccccc3Cl)CC2)c(=O)n(C)c1=O	0	7	26*	-9	1	3
COc1ccc(C=O)cc1Cn1cnc([N+](=O)[O-])n1	0	0	5.5*	8	-1	-3
CC12CCC(C(=O)NCCN3CCOCC3)(OC1=O)C2(C)C (centres undefined)	0	13	5.9*	-13	0	-5
Cc1ccc(N/C(N)=N/c2nc(C)cc(C)n2)cc1	0	11	-1	7	x	x
COC(=O)c1sccc1NC(=S)Nc1ccc(OC)c(OC)c1	0	-19	6.0*	-2	0	4
COc1ccc2ccc(=O)oc2c1	0	0	5.0*	5	0	3
COc1ccc(Br)cc1C(=O)Nc1cc(Cl)ccc1C(=O)O	0	-16	8.4*	-10	1	3
CC1=C(C(=O)NCCc2ccc(S(N)(=O)=O)cc2)C2(CCCCC2)OC1=O	0	-8	1	-3	x	x
CC(C)CC1c2[nH]c3ccccc3c2CCN1C(=O)Cn1cncn1 (centres undefined)	0	-2	-1	-6	x	x
O=C(O)c1ccccc1SC1CCCCC1NS(=O)(=O)c1ccccc1 (centres undefined)	0	0	-1	-7	x	x
CCOC(=O)C1CCC(CN(Cc2cccc(Br)c2)S(=O)(=O)c2cccc(Cl)c2)CC1 (centres undefined)	0	-3	-1	0	x	x
CCn1c(C)cc(C=C2C(=O)c3ccccc3C2=O)c1C	0	-4	8.2*	66*	0	-26
COC(=O)c1cc(NC(=O)c2ccc(F)cc2)c(=O)n2c(=O)c3c(C)c(C)sc3[nH]c12	0	2	5.4*	2	1	2
CCCOc1cccc2c1CCN(C)C2=O	1	7	-1	-4	x	x
CCCOC(=O)C1=C(C)NC2=C(C(=O)CC(c3ccc(OC)c(OC)c3)C2)C1c1ccc(Cl)cc1Cl (centres undefined)	0	12	-1	4	x	x
COCCNC(=O)/C(C#N)=C/C1=C(N2CCOCC2)C(=C\c2ccccc2)/CC1	-1	9	2	9	x	x
COc1ccc(NC(=O)n2cc(C)cn2)cc1OC	0	16	5.2*	-1	0	-10
Cc1c(C(=O)OC(C)C)sc(NC(=O)c2cc(Cl)ccc2Cl)c1C#N	0	-1	1	4	x	x
CNC(=O)/C(C#N)=C/c1c(Oc2cccc(C)c2C)nc2ccccn2c1=O	0	9	-3	28	x	x
N#Cc1cc(-c2ccnc(Nc3ccc(-n4cnc(N5CCOCC5)n4)cc3)n2)cc(N2CCCC(O)C2)c1 (centres undefined)	0	1	-1	17	x	x
O=C1NN(c2ccc(F)cc2)C(=O)/C1=C\c1cccc(Cl)c1Cl	0	-13	5.4*	-4	2	3
COc1ccccc1OCC(=O)NCc1ccc(C)cc1	1	-3	5.4*	-12	0	4
COC(=O)c1ccccc1NC(=O)CSc1nnc(-c2ccco2)o1	0	-6	8.3*	-14	1	10
